Reference: PubChem BioAssay AID1159580 (chemical genetic matrix, 2015)
“And” between values parts separate entries of the source, which are not always exact repeats. Identical values can stand only once. Among all 5,500 compounds or so, about 2,000 (36%) were called active. Another 18% or so got no clear call; they are omitted. Cut-off read from the data, not from the text of the source: active = normalized growth mostly below about 0.91 (no sharp cut-off); inconclusive = no clear call, values can overlap the other calls; inactive = mostly above about 0.92. The list shows a part of the results.

Assay: chemical genetic growth profiling, strain panel (AID 1159580);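 note: tested at 20 µM; growth read once vehicle control cultures reached saturation at 30 °C; 1 = growth at the plate median or of vehicle wells; lower values mean less growth of the strain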
Conditions: growth OD

Measured: normalized growth

COc1ccc(C(=O)N2CCCC2=O)cc1
inactive: S. cerevisiae deletion strains, locus YJR075W, strain HOC1, hits give low values 0.99 | S. cerevisiae deletion strains, locus YKL009W, strain mrt4, hits give low values 0.97 | S. cerevisiae deletion strains, locus YKL068W, hits give low values 0.976 | S. cerevisiae deletion strains, locus YKL085W, strain MDH1 (second series), hits give low values 0.984 | S. cerevisiae deletion strains, locus YKL085W, strain MDH1, hits give low values 0.984 | S. cerevisiae deletion strains, locus YKL160W, strain elf1, hits give low values 0.952 | S. cerevisiae deletion strains, locus YKL190W, strain CNB1, hits give low values 0.993 | S. cerevisiae deletion strains, locus YKR001C, strain vps1, hits give low values 0.968 | S. cerevisiae deletion strains, locus YKR026C, strain gcn3, hits give low values 0.976 | S. cerevisiae deletion strains, locus YKR091W, strain srl3, hits give low values 0.969 | S. cerevisiae deletion strains, locus YLL001W, strain dnm1, hits give low values 0.963 | S. cerevisiae deletion strains, locus YLL026W, hits give low values 0.98 | S. cerevisiae deletion strains, locus YLL041C, strain sdh2, hits give low values 0.986 | S. cerevisiae deletion strains, locus YLR027C, strain aat2, hits give low values 0.963 | S. cerevisiae deletion strains, locus YLR039C, strain RIC1, hits give low values 0.947 | S. cerevisiae deletion strains, locus YLR058C, strain SHM2, hits give low values 0.978 | S. cerevisiae deletion strains, locus YLR102C, strain apc9, hits give low values 0.979 | S. cerevisiae deletion strains, locus YLR221C, strain rsa3, hits give low values 0.945 | S. cerevisiae deletion strains, locus YLR258W, strain gsy2, hits give low values 0.98 | S. cerevisiae deletion strains, locus YLR262C, strain YPT6 (second series), hits give low values 0.967 | S. cerevisiae deletion strains, locus YLR262C, strain YPT6, hits give low values 0.902 | S. cerevisiae deletion strains, locus YLR268W, strain sec22, hits give low values 0.971 | S. cerevisiae deletion strains, locus YLR320W, strain mms22, hits give low values 0.933 | S. cerevisiae deletion strains, locus YLR330W, strain CHS5, hits give low values 0.986 | S. cerevisiae deletion strains, locus YLR342W, strain FKS1 (second series), hits give low values 0.995 | S. cerevisiae deletion strains, locus YLR342W, strain FKS1, hits give low values 0.99 | S. cerevisiae deletion strains, locus YLR357W, strain rsc2, hits give low values 0.991 | S. cerevisiae deletion strains, locus YLR370C, strain arc18, hits give low values 0.963 | S. cerevisiae deletion strains, locus YLR371W, strain rom2, hits give low values 0.993 | S. cerevisiae deletion strains, locus YLR384C, strain iki3, hits give low values 0.958 | S. cerevisiae deletion strains, locus YLR418C, strain cdc73, hits give low values 0.967 | S. cerevisiae deletion strains, locus YML016C, strain PPZ1, hits give low values 0.983 | S. cerevisiae deletion strains, locus YML032C, strain rad52, hits give low values 1 | S. cerevisiae deletion strains, locus YML120C, strain ndi1, hits give low values 0.94 | S. cerevisiae deletion strains, locus YML124C, strain tub3, hits give low values 0.994 | S. cerevisiae deletion strains, locus YMR058W, strain fet3, hits give low values 0.971 | S. cerevisiae deletion strains, locus YMR078C, strain ctf18, hits give low values 0.974 | S. cerevisiae deletion strains, locus YMR125W, strain sto1, hits give low values 0.973 | S. cerevisiae deletion strains, locus YMR129W, hits give low values 0.986 | S. cerevisiae deletion strains, locus YMR205C, strain PFK2, hits give low values 0.971 | S. cerevisiae deletion strains, locus YMR223W, strain ubp8, hits give low values 0.995 | S. cerevisiae deletion strains, locus YMR231W, strain pep5, hits give low values 0.978 | S. cerevisiae deletion strains, locus YMR263W, strain SAP30, hits give low values 0.964 | S. cerevisiae deletion strains, locus YMR307W, strain GAS1, hits give low values 0.99 | S. cerevisiae deletion strains, locus YNL067W, strain RPL9B, hits give low values 0.974 | S. cerevisiae deletion strains, locus YNL071W, strain lat1, hits give low values 0.982 | S. cerevisiae deletion strains, locus YNL128W, strain TEP1, hits give low values 0.979 | S. cerevisiae deletion strains, locus YNL153C, strain GIM3, hits give low values 0.965 and 1.01 | S. cerevisiae deletion strains, locus YNL175C, strain NOP13, hits give low values 1 | S. cerevisiae deletion strains, locus YNL197C, strain WHI3, hits give low values 1.01 | S. cerevisiae deletion strains, locus YNL209W, strain ssb2, hits give low values 0.984 | S. cerevisiae deletion strains, locus YNL224C, strain SQS1, hits give low values 1.02 | S. cerevisiae deletion strains, locus YNL233W, strain BNI4, hits give low values 0.99 | S. cerevisiae deletion strains, locus YNL248C, strain rpa49, hits give low values 0.976 | S. cerevisiae deletion strains, locus YNL250W, strain rad50, hits give low values 0.964 | S. cerevisiae deletion strains, locus YNL271C, strain bni1, hits give low values 0.986 | S. cerevisiae deletion strains, locus YNL298W, strain CLA4, hits give low values 0.982 | S. cerevisiae deletion strains, locus YNL307C, strain MCK1, hits give low values 0.989 | S. cerevisiae deletion strains, locus YNL322C, strain KRE1 (second series), hits give low values 0.955 | S. cerevisiae deletion strains, locus YNL322C, strain KRE1, hits give low values 0.986 and 1 | S. cerevisiae deletion strains, locus YNR049C, strain mso1, hits give low values 0.954 | S. cerevisiae deletion strains, locus YNR052C, strain pop2, hits give low values 0.974 | S. cerevisiae deletion strains, locus YOL006C, strain TOP1, hits give low values 0.921 | S. cerevisiae deletion strains, locus YOL012C, strain htz1 0.923 | S. cerevisiae deletion strains, locus YOL147C, strain pex11, hits give low values 0.99 | S. cerevisiae deletion strains, locus YOR001W, strain rrp6, hits give low values 0.998 | S. cerevisiae deletion strains, locus YOR061W, strain CKA2, hits give low values 0.949 | S. cerevisiae deletion strains, locus YOR069W, strain VPS5, hits give low values 0.987 | S. cerevisiae deletion strains, locus YOR070C, strain gyp1, hits give low values 0.991 | S. cerevisiae deletion strains, locus YOR080W, strain dia2, hits give low values 0.976 | S. cerevisiae deletion strains, locus YOR083W, strain WHI5 (second series), hits give low values 1.02 | S. cerevisiae deletion strains, locus YOR083W, strain WHI5, hits give low values 0.946 | S. cerevisiae deletion strains, locus YOR106W, strain vam3, hits give low values 0.93 | S. cerevisiae deletion strains, locus YOR136W, strain idh2, hits give low values 0.99 | S. cerevisiae deletion strains, locus YOR144C, strain elg1, hits give low values 0.999 | S. cerevisiae deletion strains, locus YOR184W, strain ser1, hits give low values 0.993 | S. cerevisiae deletion strains, locus YOR265W, strain rbl2, hits give low values 0.989 | S. cerevisiae deletion strains, locus YOR270C, strain vph1, hits give low values 0.929 | S. cerevisiae deletion strains, locus YOR290C, strain snf2, hits give low values 0.933 | S. cerevisiae deletion strains, locus YOR316C, strain cot1, hits give low values 0.978 | S. cerevisiae deletion strains, locus YPL051W, strain arl3, hits give low values 1.01 | S. cerevisiae deletion strains, locus YPL055C, strain LGE1, hits give low values 0.988 | S. cerevisiae deletion strains, locus YPL078C, strain atp4, hits give low values 0.963 | S. cerevisiae deletion strains, locus YPL106C, strain sse1, hits give low values 0.925 | S. cerevisiae deletion strains, locus YPL240C, strain hsp82, hits give low values 0.986 | S. cerevisiae deletion strains, locus YPL241C, strain CIN2, hits give low values 1.03 and 1 | S. cerevisiae deletion strains, locus YPR119W, strain clb2, hits give low values 0.991 | S. cerevisiae deletion strains, locus YPR141C, strain kar3, hits give low values 0.962 | S. cerevisiae deletion strains, locus YPR163C, strain tif3, hits give low values 1 | S. cerevisiae deletion strains, locus YPR167C, strain met16, hits give low values 0.972 | S. cerevisiae deletion strains, strain wtn01, hits give low values 0.984 | S. cerevisiae strains, strain wild type, hits give low values 0.993
